Assay results published in PubChem BioAssay (Tox21).
“And” between values parts separate entries of the source, which are not always exact repeats. Identical values can stand only once. Records with an inconclusive call do not appear. Where a call stands in place of a potency, no number is given. The source holds several records for some structures; these can differ, active in one and inactive in another. The source made the active and inactive calls. Unless noted, calls come from the whole dose curve; as a rule, active = well fitted curve in the direction sought with a large enough effect in the repeat runs; inconclusive = weak or mixed curves; inactive = no such curve, though single readings can be large; an effect the other way counts as inactive or inconclusive.

What was measured:
[1] = qHTS assay to identify aromatase inhibitors - cell viability counter screen (AID 743084);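 note: cells stimulated with testosterone during compound exposure; nearly all actives have a fitted effect of over 55% in size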; note: potency is the fitted concentration of half-maximal effect
[2] = target: Aryl hydrocarbon receptor (Homo sapiens) (UniProt P35869); test: qHTS assay to identify small molecule that activate the aryl hydrocarbon receptor (AhR) signaling pathway (AID 743085); note: nearly all actives have a fitted effect of over 15% in size; note: potency is the fitted concentration of half-maximal effect;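 for activation: HG2L7.5c1 human HepG2 liver cells with stably integrated DRE-driven firefly reporter; series mostly up to about 70 µM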
Procedure, shortened: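 Reporter assay in engineered HepG2 line HG2L7.5c1, whose plasmid carries twenty dioxin responsive elements upstream of firefly luciferase. Treatment lasted 24 h at 37C; ONE-Glo luminescence gauged induction.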

[3] = qHTS assay to identify small molecule that activate the aryl hydrocarbon receptor (AhR) signaling pathway - cell viability counter screen (AID 743086);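 note: HepG2 liver cells carrying the AhR DRE luciferase reporter; series mostly up to about 70 µM; nearly all actives have a fitted effect of over 45% in size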
Procedure, shortened: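 HepG2-AhR-luc (HG2L7.5c1) cells, 4000/well, treated 24 h at 37 C with compound; viability measured as CellTiter-Fluor fluorescence after 30 min in the same wells as the luciferase read.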

[4] = target: Peroxisome proliferator-activated receptor gamma (Homo sapiens) (UniProt P37231); test: qHTS assay to identify small molecule agonists of the peroxisome proliferator-activated receptor gamma (PPARg) signaling pathway (AID 743094; active = well fitted activation curve with a large enough effect in the signal ratio in the repeat runs, not every such curve was filed as active; the % refers to the signal ratio; note: potency is the fitted concentration of half-maximal effect)
Procedure, shortened: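 Compounds dissolved in DMSO were added to PPARg UAS-bla HEK293H cells for 17 h at 37C, and reporter expression was quantified by fluorescence intensity after 1 h with LiveBLAzer B/G FRET substrate.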

[5] = target: Peroxisome proliferator-activated receptor gamma (Homo sapiens) (UniProt P37231); test: qHTS assay to identify small molecule antagonists of the peroxisome proliferator-activated receptor gamma (PPARg) signaling pathway (AID 743191; calls by dose curve; note: nearly all actives have a fitted effect of over 30% in size; note: potency is the fitted concentration of half-maximal effect)
Procedure, shortened: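 GeneBLAzer PPARg UAS-bla HEK293H cells, 5 h post-plating, exposed to compounds 17 h at 37C. LiveBLAzer B/G FRET substrate added for 1 h at room temperature; beta-lactamase reporter read by fluorescence intensity.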

[6] = qHTS assay to identify small molecule antagonists of the peroxisome proliferator-activated receptor gamma (PPARg) signaling pathway - cell viability counter screen (AID 743194); note: nearly all actives have a fitted effect of over 55% in size
Procedure, shortened: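 Cytotoxicity counter screen in PPARg-bla HEK293H cells, same wells as reporter assay. Compounds plus 50 nM rosiglitazone (final) for 17 h at 37 C, then viability read by CellTiter-Glo luminescence.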

[7] = qHTS assay for small molecule agonists of the antioxidant response element (ARE) signaling pathway (AID 743202; active = well fitted activation curve with a large enough effect in the signal ratio in the repeat runs, not every such curve was filed as active; the % refers to the signal ratio; note: potency is the fitted concentration of half-maximal effect)
Procedure, shortened: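 ARE-bla HepG2 cells (beta-lactamase reporter under the antioxidant response element), plated 5 hours, then exposed to compounds 16 hours at 37 C. LiveBLAzer B/G FRET substrate added for 2 hours at room temperature; fluorescence intensity read.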

[8] = qHTS assay for small molecule agonists of the antioxidant response element (ARE) signaling pathway - cell viability counter screen (AID 743203; calls by dose curve; note: nearly all actives have a fitted effect of over 55% in size)
Procedure, shortened: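 Following 16 hrs of compound treatment at 37C, HepG2 cells with an ARE-controlled beta-lactamase gene were lysed with CellTiter-Glo. Luminescence was read after 30 min at room temperature.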

[9] = qHTS assay for small molecule activators of the heat shock response signaling pathway - cell viability counter screen (AID 743209); note: nearly all actives have a fitted effect of over 50% in size
Procedure, shortened: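 Readout: CellTiter-Glo luminescence, 30 min at room temperature. System: HSE-bla HeLa cells, 1500/well, plated overnight. Treatment: compounds in DMSO, 5 h at 37 C.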

[10] = qHTS assay for small molecule activators of the heat shock response signaling pathway (AID 743210; active = well fitted activation curve with a large enough effect in the signal ratio in the repeat runs, with a control signal flat, not every such curve was filed as active; the % refers to the signal ratio; note: series mostly up to about 63 µM)
Procedure, shortened: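 HSE-bla HeLa cells (beta-lactamase reporter under heat shock response elements), plated overnight, then exposed to compounds 5 h at 37 C; LiveBLAzer B/G FRET substrate added, 2.5 h at room temperature, fluorescence intensity read.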

[11] = qHTS assay to identify small molecule agonists of the peroxisome proliferator-activated receptor delta (PPARd) signaling pathway - cell viability counter screen (AID 743211); note: nearly all actives have a fitted effect of over 55% in size
Procedure, shortened: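 Multiplexed format: after the 2 h room-temperature LiveBLAzer B/G FRET step, CellTiter-Glo was added to the same wells. Luminescence after 30 min gave cell viability; compound exposure was 17 h at 37C.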

[12] = target: Peroxisome proliferator-activated receptor delta (Homo sapiens) (UniProt Q03181); test: qHTS assay to identify small molecule agonists of the peroxisome proliferator-activated receptor delta (PPARd) signaling pathway (AID 743212; calls by dose curve)
Procedure, shortened: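 GeneBLAzer UAS-bla HEK293H cells carrying a PPARδ construct were exposed to compounds at 37 °C. Beta-lactamase activity was read by FRET fluorescence after 2 h at room temperature with LiveBLAzer B/G substrate.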

[13] = qHTS assay to identify small molecule antagonists of the peroxisome proliferator-activated receptor delta (PPARd) signaling pathway - cell viability counter screen (AID 743213); note: nearly all actives have a fitted effect of over 50% in size
Procedure, shortened: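 In this counter screen, HEK293H cells carrying a UAS-beta-lactamase reporter are co-treated with test compounds and 300 nM L165041 (final) for 17 h at 37 C; cell viability is quantified by CellTiter-Glo luminescence.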

[14] = target: Peroxisome proliferator-activated receptor delta (Homo sapiens) (UniProt Q03181); test: qHTS assay to identify small molecule antagonists of the peroxisome proliferator-activated receptor delta (PPARd) signaling pathway (AID 743215; active = well fitted inhibition curve with a large enough effect in the signal ratio in the repeat runs, not every such curve was filed as active; the % refers to the signal ratio;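 note: cells stimulated with agonist L165041 at 300 nM final during compound exposure; series mostly up to about 62 µM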)
Procedure, shortened: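 HEK293H UAS-bla, PPARd; agonist L165041 300 nM final with cpd in DMSO; 37 C 17 h; FRET substrate, RT 2 h; fluorescence intensity.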

[15] = qHTS assay to identify small molecule agonists of the farnesoid-X-receptor (FXR) signaling pathway - cell viability counter screen (AID 743218); note: nearly all actives have a fitted effect of over 45% in size
Procedure, shortened: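 Parallel cytotoxicity test: compound-treated (16 h, 37 C) HEK 293T FXR-bla reporter cells were lysed with CellTiter-Glo and luminescence recorded.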

[16] = qHTS assay to identify small molecule antagonists of the farnesoid-X-receptor (FXR) signaling pathway - cell viability counter screen (AID 743221; active = well fitted cell-killing curve with a large enough effect in the repeat runs, not every such curve was filed as active; note: nearly all actives have a fitted effect of over 50% in size)
Procedure, shortened: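 CellTiter-Glo, 30 min RT, luminescence; same wells as the LiveBLAzer FRET read. Cells: FXR-UAS-bla HEK 293T. Treatment: compound with chenodeoxycholic acid 50 uM final, 16 h at 37 C.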

[17] = target: Vitamin D3 receptor (Homo sapiens) (UniProt P11473); test: qHTS assay to identify small molecule agonists of the vitamin D receptor (VDR) signaling pathway (AID 743222; calls by dose curve)
Procedure, shortened: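 In VDR-bla cells, compound-induced beta-lactamase expression is quantified by FRET substrate fluorescence. Treatment lasts 16 h at 37C; substrate develops 2 h at room temperature.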

[18] = target: Vitamin D3 receptor (Homo sapiens) (UniProt P11473); test: qHTS assay to identify small molecule antagonists of the vitamin D receptor (VDR) signaling pathway (AID 743223; active = well fitted inhibition curve with a large enough effect in the signal ratio in the repeat runs, not every such curve was filed as active; the % refers to the signal ratio)
Procedure, shortened: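 After VDR-bla cells are plated and left 4 h at 37C, DMSO-dissolved compounds and 3 nM (final) calcitriol agonist are added. Incubation continues 16 h at 37C; FRET beta-lactamase substrate then develops 2 h at room temperature.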

[19] = target: Bile acid receptor (Homo sapiens) (UniProt Q96RI1); test: qHTS assay to identify small molecule agonists of the farnesoid-X-receptor (FXR) signaling pathway (AID 743220; active = well fitted activation curve with a large enough effect in the signal ratio in the repeat runs, not every such curve was filed as active; the % refers to the signal ratio)
Procedure, shortened: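 Beta-lactamase reporter under UAS control in GeneBLAzer FXR HEK 293T cells (5000/well) measured with LiveBLAzer FRET substrate after 2 h at room temperature. Compound exposure lasted 16 h at 37C.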

[20] = target: Bile acid receptor (Homo sapiens) (UniProt Q96RI1); test: qHTS assay to identify small molecule antagonists of the farnesoid-X-receptor (FXR) signaling pathway (AID 743217; active = well fitted inhibition curve with a large enough effect in the signal ratio in the repeat runs, not every such curve was filed as active; the % refers to the signal ratio)
Procedure, shortened: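 GeneBLAzer FXR-UAS-bla HEK 293T, CDCA-stimulated (50 uM final). Compound treatment 16 h, 37 °C. Detection: beta-lactamase cleavage of B/G FRET substrate, fluorescence.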

Sequence of Vitamin D3 receptor (Homo sapiens) (P11473 whole entry, looked up): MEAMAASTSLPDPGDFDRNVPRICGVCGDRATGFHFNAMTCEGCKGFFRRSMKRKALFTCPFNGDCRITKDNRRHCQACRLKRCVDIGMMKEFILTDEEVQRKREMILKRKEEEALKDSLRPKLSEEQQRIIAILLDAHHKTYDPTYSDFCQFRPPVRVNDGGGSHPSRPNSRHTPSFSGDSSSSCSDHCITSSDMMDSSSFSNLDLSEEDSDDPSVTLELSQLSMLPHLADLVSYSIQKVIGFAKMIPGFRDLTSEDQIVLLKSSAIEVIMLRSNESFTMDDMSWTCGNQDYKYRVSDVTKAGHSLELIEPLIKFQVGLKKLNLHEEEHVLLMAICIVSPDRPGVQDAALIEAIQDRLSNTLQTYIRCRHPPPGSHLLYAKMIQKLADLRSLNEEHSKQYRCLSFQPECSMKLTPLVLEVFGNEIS
Sequence of Aryl hydrocarbon receptor (Homo sapiens) (P35869 whole entry, looked up): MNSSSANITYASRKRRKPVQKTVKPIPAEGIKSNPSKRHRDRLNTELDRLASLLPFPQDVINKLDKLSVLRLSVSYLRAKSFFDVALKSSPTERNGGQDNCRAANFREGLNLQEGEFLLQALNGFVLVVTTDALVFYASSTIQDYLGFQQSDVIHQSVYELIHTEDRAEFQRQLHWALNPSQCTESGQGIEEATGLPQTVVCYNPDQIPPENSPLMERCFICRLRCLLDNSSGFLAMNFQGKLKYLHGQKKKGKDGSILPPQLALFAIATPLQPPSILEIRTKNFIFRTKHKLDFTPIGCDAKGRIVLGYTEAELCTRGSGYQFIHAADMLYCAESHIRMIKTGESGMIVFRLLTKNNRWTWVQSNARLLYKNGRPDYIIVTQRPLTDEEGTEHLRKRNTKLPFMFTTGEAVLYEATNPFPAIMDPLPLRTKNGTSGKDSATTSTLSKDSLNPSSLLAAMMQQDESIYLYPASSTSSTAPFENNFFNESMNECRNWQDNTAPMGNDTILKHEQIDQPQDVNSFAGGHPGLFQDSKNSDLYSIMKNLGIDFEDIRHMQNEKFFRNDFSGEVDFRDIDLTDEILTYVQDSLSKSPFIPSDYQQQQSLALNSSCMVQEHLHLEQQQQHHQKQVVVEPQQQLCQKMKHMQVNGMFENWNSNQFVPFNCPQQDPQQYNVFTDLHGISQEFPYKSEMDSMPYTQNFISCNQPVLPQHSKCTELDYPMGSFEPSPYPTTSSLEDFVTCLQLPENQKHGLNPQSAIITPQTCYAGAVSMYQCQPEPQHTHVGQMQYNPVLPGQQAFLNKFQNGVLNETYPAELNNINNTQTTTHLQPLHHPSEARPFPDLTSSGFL
Sequence of Peroxisome proliferator-activated receptor delta (Homo sapiens) (Q03181 whole entry, looked up): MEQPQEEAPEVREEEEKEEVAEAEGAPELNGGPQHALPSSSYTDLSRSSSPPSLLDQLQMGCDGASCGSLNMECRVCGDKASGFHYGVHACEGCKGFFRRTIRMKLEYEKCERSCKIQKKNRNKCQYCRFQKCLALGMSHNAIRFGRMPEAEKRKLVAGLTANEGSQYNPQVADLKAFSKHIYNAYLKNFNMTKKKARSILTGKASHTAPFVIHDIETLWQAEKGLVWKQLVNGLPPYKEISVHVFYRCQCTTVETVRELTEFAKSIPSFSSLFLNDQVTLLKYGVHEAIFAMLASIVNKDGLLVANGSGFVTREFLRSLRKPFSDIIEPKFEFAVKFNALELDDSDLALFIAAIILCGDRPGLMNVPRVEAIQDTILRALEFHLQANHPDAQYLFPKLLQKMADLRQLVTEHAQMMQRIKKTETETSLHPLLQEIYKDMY
Sequence of Bile acid receptor (Homo sapiens) (Q96RI1 whole entry, looked up): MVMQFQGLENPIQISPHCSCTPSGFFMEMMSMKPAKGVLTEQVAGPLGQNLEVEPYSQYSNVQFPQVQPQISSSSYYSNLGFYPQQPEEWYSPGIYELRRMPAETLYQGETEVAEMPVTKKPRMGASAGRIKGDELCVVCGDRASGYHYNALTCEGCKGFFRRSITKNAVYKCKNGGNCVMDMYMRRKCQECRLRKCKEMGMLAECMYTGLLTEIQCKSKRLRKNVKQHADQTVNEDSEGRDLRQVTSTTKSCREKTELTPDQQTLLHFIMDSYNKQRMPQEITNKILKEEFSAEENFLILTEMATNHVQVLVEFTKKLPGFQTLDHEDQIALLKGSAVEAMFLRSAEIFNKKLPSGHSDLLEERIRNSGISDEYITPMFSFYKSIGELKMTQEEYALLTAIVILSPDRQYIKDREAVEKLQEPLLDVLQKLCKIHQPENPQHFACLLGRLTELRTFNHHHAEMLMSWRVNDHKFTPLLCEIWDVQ
Sequence of Peroxisome proliferator-activated receptor gamma (Homo sapiens) (P37231 whole entry, looked up): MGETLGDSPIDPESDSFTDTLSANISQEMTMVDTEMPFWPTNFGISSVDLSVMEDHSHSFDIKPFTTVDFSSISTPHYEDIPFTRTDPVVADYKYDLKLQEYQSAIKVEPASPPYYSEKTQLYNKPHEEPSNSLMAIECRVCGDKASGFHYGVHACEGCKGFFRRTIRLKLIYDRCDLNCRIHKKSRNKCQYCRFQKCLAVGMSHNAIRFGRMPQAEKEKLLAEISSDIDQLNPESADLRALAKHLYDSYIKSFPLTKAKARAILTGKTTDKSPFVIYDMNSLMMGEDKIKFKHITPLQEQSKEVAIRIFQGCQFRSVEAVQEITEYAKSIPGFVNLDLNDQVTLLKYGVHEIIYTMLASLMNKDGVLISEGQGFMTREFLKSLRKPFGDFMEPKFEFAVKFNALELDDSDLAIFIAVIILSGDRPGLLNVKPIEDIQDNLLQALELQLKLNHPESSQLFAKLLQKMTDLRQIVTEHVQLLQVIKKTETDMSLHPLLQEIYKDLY

Row | SMILES | Potency [1] | Potency [2] | Potency [3] | Potency [4] | Potency [5] | Potency [6] | Potency [7] | Potency [8] | outcome [9] | outcome [10] | Potency [11] | outcome [12] | Potency [13] | outcome [14] | Potency [15] | outcome [16] | outcome [17] | Potency [18] | outcome [19] | Potency [20]
1 | N[C@@H](Cc1c[nH]c2ccc(O)cc12)C(=O)O | inactive | 9.44 µM (active) and 5.29 µM (active) | inactive | inactive | inactive | inactive | inactive | inactive | inactive | inactive | inactive | inactive | inactive | inactive | inactive | inactive | inactive | inactive | – | –
2 | COc1cc2c(c(OC)c1OC)-c1ccc(OC)c(=O)cc1[C@@H](NC(C)=O)CC2 | inactive | inactive | inactive | inactive | inactive | inactive | – | inactive | inactive | inactive | inactive | – | inactive | – | inactive | inactive | inactive | – | inactive | –
3 | COC(=O)C1CCC(C(=O)OC)CC1 (configuration not stated) | inactive | inactive | inactive | inactive | inactive | inactive | – | inactive | inactive | inactive | – | inactive | inactive | inactive | inactive | inactive | inactive | – | inactive | inactive
4 | CC(=O)OC/C=C(C)/C=C/C=C(C)/C=C/C1=C(C)CCCC1(C)C | inactive and 66.9 µM (active) and 61.1 µM (active) | inactive | inactive | inactive | inactive | inactive | 59.6 µM (active) | inactive | inactive | – | – | inactive | inactive | inactive | inactive | inactive | inactive | inactive | – | –
5 | CCCCOCCOCCOC(C)=O | inactive | inactive | inactive | inactive | inactive | inactive | inactive | inactive | inactive | inactive | – | inactive | inactive | inactive | inactive | inactive | inactive | – | – | –
6 | O=C(O)CCCCC1CCSS1 (configuration not stated) | inactive | inactive | inactive | inactive | inactive | inactive | – | inactive | inactive | inactive | inactive | inactive | inactive | inactive | inactive | inactive | inactive | – | – | –
7 | COC(=O)c1ccc(C=O)cc1 | inactive | inactive | inactive | inactive | inactive | inactive | inactive | inactive | inactive | inactive | – | inactive | inactive | inactive | inactive | inactive | inactive | inactive | inactive | inactive
8 | CC(=O)Oc1ccccc1C(=O)O | inactive | inactive | inactive | inactive | inactive | inactive | inactive | inactive | inactive | – | inactive | – | inactive | – | inactive | inactive | inactive | inactive | – | –
9 | COC1=CC(=O)C[C@@H](C)[C@]12Oc1c(Cl)c(OC)cc(OC)c1C2=O | inactive | inactive | inactive | inactive and 48.5 µM (active) | 19.5 µM (active) | inactive | – | inactive | inactive | inactive | – | inactive | inactive | – | inactive | inactive | inactive | – | inactive | inactive
10 | OCCCc1ccccc1 | inactive | inactive | inactive | inactive | inactive | inactive | inactive | inactive | inactive | inactive | – | inactive | inactive | inactive | inactive | inactive | inactive | – | – | –
11 | CCCCOC(=O)CCCCCCCCC(=O)OCCCC | inactive | inactive | inactive | inactive | inactive | inactive | inactive | inactive | inactive | inactive | – | – | inactive | – | inactive | inactive | inactive | – | – | –
12 | COc1cc(C=O)ccc1O | inactive | inactive | inactive | inactive | inactive | inactive | inactive | inactive | inactive | – | – | inactive | inactive | inactive | inactive | inactive | inactive | inactive | inactive | inactive
13 | COCC(C)N (configuration not stated) | inactive | inactive | inactive | inactive | inactive | inactive | inactive | inactive | inactive | inactive | – | inactive | inactive | inactive | inactive | inactive | inactive | – | inactive | inactive
14 | Oc1cccc(O)c1 | inactive | inactive | inactive | inactive | inactive | inactive | inactive | inactive | inactive | inactive | – | inactive | inactive | inactive | inactive | inactive | inactive | inactive | inactive | inactive
15 | Cn1cnc2c1c(=O)[nH]c(=O)n2C | inactive | inactive | inactive | inactive | inactive | inactive | inactive | inactive | inactive | inactive | – | inactive | inactive | inactive | inactive | inactive | inactive | inactive | inactive | inactive
